The values that follow come from PubChem BioAssay (Tox21).

Several values for one entry are separate records, joined by “and”; a condition that tells them apart may be missing. Identical values can stand only once. Records with an inconclusive call do not appear. Where a structure was tested more than once in an assay, its records may differ in their call. Activity calls are given as the source filed them. Unless noted, calls follow the shape of the dose curve; as a rule, active = well fitted curve in the direction sought with a large enough effect in the repeat runs; inconclusive = weak or mixed curves; inactive = no such curve, though single readings can be large; an effect the other way counts as inactive or inconclusive.

The nature of assay [1]: qHTS assay to identify small molecule that activate the aryl hydrocarbon receptor (AhR) signaling pathway - cell viability counter screen (AID 743086).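 Also: HepG2 liver cells carrying the AhR DRE luciferase reporter; series mostly up to about 70 µM; nearly all actives have a fitted effect of over 45% in size.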 An outline of the steps: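 HepG2-AhR-luc (HG2L7.5c1) cells, 4000/well, treated 24 h at 37 C with compound; viability measured as CellTiter-Fluor fluorescence after 30 min in the same wells as the luciferase read.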
Background: qHTS replaces the single test concentration by a dilution series.

Assay [2] concerns the target Peroxisome proliferator-activated receptor gamma (Homo sapiens) (UniProt P37231). In words: qHTS assay to identify small molecule agonists of the peroxisome proliferator-activated receptor gamma (PPARg) signaling pathway (AID 743094; active = well fitted activation curve with a large enough effect in the signal ratio in the repeat runs, not every such curve was filed as active; the % refers to the signal ratio). The gist of the method:
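Fluorescence-based beta-lactamase readout in HEK293H PPARg UAS-bla cells after 17 h compound exposure (37C) and 1 h B/G FRET substrate incubation at room temperature.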

A short description of assay [3]: qHTS assay for small molecule agonists of the antioxidant response element (ARE) signaling pathway - cell viability counter screen (AID 743203; calls by dose curve; also: nearly all actives have a fitted effect of over 55% in size). An outline of the steps: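 Parallel cytotoxicity read-out for the ARE-bla screen: HepG2 reporter cells, 16 hrs with compounds, then CellTiter-Glo luminescence.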
Assay [4] can be described thus: qHTS assay for small molecule activators of the heat shock response signaling pathway - cell viability counter screen (AID 743209). Also: nearly all actives have a fitted effect of over 50% in size. The gist of the method:
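To flag cytotoxic compounds, HSE-bla HeLa cells plated at 1500 cells/well were dosed for 5 h at 37 C, followed by the reporter FRET read and then CellTiter-Glo, with luminescence recorded 30 min after reagent addition.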

Assay [5] can be described thus: qHTS assay for small molecule activators of the heat shock response signaling pathway (AID 743210; active = well fitted activation curve with a large enough effect in the signal ratio in the repeat runs, with a control signal flat, not every such curve was filed as active; the % refers to the signal ratio; also: series mostly up to about 63 µM). The gist of the method: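 Beta-lactamase reporter read-out: FRET substrate fluorescence after 2.5 h at RT, following 5 h compound treatment at 37 C of HeLa cells carrying HSE-driven bla reporter; quantitative HTS format.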
The target in assay [6] is Peroxisome proliferator-activated receptor delta (Homo sapiens) (UniProt Q03181). Kind of assay: qHTS assay to identify small molecule agonists of the peroxisome proliferator-activated receptor delta (PPARd) signaling pathway (AID 743212; calls by dose curve). The gist of the method: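 Read-out: beta-lactamase FRET fluorescence after 2 h room-temperature incubation with LiveBLAzer B/G substrate. Cells were HEK293H carrying a UAS-bla reporter for PPARd, treated at 37 C with DMSO-dissolved compounds.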

A short description of assay [7]: qHTS assay to identify small molecule antagonists of the peroxisome proliferator-activated receptor delta (PPARd) signaling pathway - cell viability counter screen (AID 743213). Also: nearly all actives have a fitted effect of over 50% in size. Also: potency is read from the fitted curve at half-maximal effect. The gist of the method: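 In this counter screen, HEK293H cells carrying a UAS-beta-lactamase reporter are co-treated with test compounds and 300 nM L165041 (final) for 17 h at 37 C; cell viability is quantified by CellTiter-Glo luminescence.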

The target of assay [8] is Peroxisome proliferator-activated receptor delta (Homo sapiens) (UniProt Q03181). Kind of assay: qHTS assay to identify small molecule antagonists of the peroxisome proliferator-activated receptor delta (PPARd) signaling pathway (AID 743215; active = well fitted inhibition curve with a large enough effect in the signal ratio in the repeat runs, not every such curve was filed as active; the % refers to the signal ratio;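 also: cells stimulated with agonist L165041 at 300 nM final during compound exposure; series mostly up to about 62 µM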). An outline of the steps:
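Screen format: qHTS, antagonist mode. HEK293H PPARd-bla cells received compound and 300 nM L165041 (final), 17 h, 37 C. Beta-lactamase detected via FRET substrate fluorescence, 2 h, room temperature.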

Assay [9] deals with Bile acid receptor (Homo sapiens) (UniProt Q96RI1). In words: qHTS assay to identify small molecule antagonists of the farnesoid-X-receptor (FXR) signaling pathway (AID 743217; active = well fitted inhibition curve with a large enough effect in the signal ratio in the repeat runs, not every such curve was filed as active; the % refers to the signal ratio). The gist of the method: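 Quantitative HTS, beta-lactamase reporter format: FXR-UAS-bla HEK 293T cells co-treated 16 h at 37 °C with compounds and 50 uM final chenodeoxycholic acid, then read by B/G FRET fluorescence.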

Assay [10] can be described thus: qHTS assay to identify small molecule agonists of the farnesoid-X-receptor (FXR) signaling pathway - cell viability counter screen (AID 743218). Also: nearly all actives have a fitted effect of over 45% in size. The gist of the method:
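Same-well cytotoxicity check on FXR-UAS-bla HEK 293T cells: 5 h attachment, 16 h compound at 37 C, CellTiter-Glo luminescence read at room temperature after 30 min.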

Assay [11] deals with Bile acid receptor (Homo sapiens) (UniProt Q96RI1). In words: qHTS assay to identify small molecule agonists of the farnesoid-X-receptor (FXR) signaling pathway (AID 743220; active = well fitted activation curve with a large enough effect in the signal ratio in the repeat runs, not every such curve was filed as active; the % refers to the signal ratio). An outline of the steps: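 FXR-UAS-bla HEK 293T cells carrying a UAS-driven beta-lactamase reporter were plated for 5 h at 37C/5% CO2, then exposed to DMSO-dissolved Tox21 10K compounds for 16 h at 37C. A LiveBLAzer B/G FRET substrate was loaded for 2 h at room temperature before fluorescence reading.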

The nature of assay [12]: qHTS assay to identify small molecule antagonists of the farnesoid-X-receptor (FXR) signaling pathway - cell viability counter screen (AID 743221; active = well fitted cell-killing curve with a large enough effect in the repeat runs, not every such curve was filed as active; also: nearly all actives have a fitted effect of over 50% in size). An outline of the steps:
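HEK 293T FXR-bla cells, 5 h pre-incubation; compound + CDCA 50 uM final, 16 h, 37 C; beta-lactamase FRET read first, then CellTiter-Glo luminescence, 30 min RT.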

In assay [13] the target is Vitamin D3 receptor (Homo sapiens) (UniProt P11473). Kind of assay: qHTS assay to identify small molecule agonists of the vitamin D receptor (VDR) signaling pathway (AID 743222; calls by dose curve). An outline of the steps:
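Using LiveBLAzer B/G FRET detection, agonism was scored in VDR-bla cells exposed overnight (16 h, 37C) to DMSO-dissolved compounds; substrate incubation was 2 h at room temperature.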

Assay [14] has the same target. In words: qHTS assay to identify small molecule antagonists of the vitamin D receptor (VDR) signaling pathway (AID 743223; active = well fitted inhibition curve with a large enough effect in the signal ratio in the repeat runs, not every such curve was filed as active; the % refers to the signal ratio). The gist of the method: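 Beta-lactamase reporter read-out: FRET substrate fluorescence after 2 h at room temperature, following 16 h exposure of VDR-bla cells to test compound plus 3 nM (final) 1alpha,25-dihydroxyvitamin D3 agonist at 37C.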

Assay [15] in a line: qHTS assay to identify small molecule agonists of the vitamin D receptor (VDR) signaling pathway - cell viability counter screen (AID 743224). Also: nearly all actives have a fitted effect of over 50% in size. Also: potency is read from the fitted curve at half-maximal effect. An outline of the steps:
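Counter screen for cytotoxicity: VDR-bla cells at 2,000 cells/well, 16 h compound exposure, then CellTiter-Glo luminescence after the beta-lactamase measurement.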

Assay [16] is described as follows: qHTS assay to identify small molecule antagonists of the vitamin D receptor (VDR) signaling pathway - cell viability counter screen (AID 743225). Also: nearly all actives have a fitted effect of over 50% in size. Also: potency is read from the fitted curve at half-maximal effect. An outline of the steps: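 Viability counter screen run in the same wells as the beta-lactamase reporter assay: HEK 293T VDR-UAS-bla cells, 16 h compound exposure at 37C with 3 nM (final) 1-alpha,25-dihydroxyvitamin D3. CellTiter-Glo luminescence, 30 min, room temperature.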

A short description of assay [17]: qHTS assay to identify small molecule agonists of the peroxisome proliferator-activated receptor delta (PPARd) signaling pathway - cell viability counter screen (AID 743211). Also: nearly all actives have a fitted effect of over 55% in size. Also: potency is read from the fitted curve at half-maximal effect. The gist of the method:
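Read-out: CellTiter-Glo luminescence, 30 min RT, measured in the same wells as the beta-lactamase reporter. Cells: GeneBLAzer PPAR delta UAS-bla HEK293H, 3000 cells/well, compound exposure 17 h at 37C.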

A short description of assay [18]: qHTS assay to identify small molecule antagonists of the peroxisome proliferator-activated receptor gamma (PPARg) signaling pathway - cell viability counter screen (AID 743194). Also: nearly all actives have a fitted effect of over 55% in size. Also: potency is read from the fitted curve at half-maximal effect. The gist of the method:
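Cytotoxicity counter screen in PPARg-bla HEK293H cells, same wells as reporter assay. Compounds plus 50 nM rosiglitazone (final) for 17 h at 37 C, then viability read by CellTiter-Glo luminescence.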

A short description of assay [19]: qHTS assay for small molecule agonists of the antioxidant response element (ARE) signaling pathway (AID 743202; active = well fitted activation curve with a large enough effect in the signal ratio in the repeat runs, not every such curve was filed as active; the % refers to the signal ratio). The gist of the method: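 HepG2 ARE-bla reporter line, 2,000 cells/well; 5 h preincubation 37 C/5% CO2; compound (DMSO) 16 h 37 C; B/G FRET substrate 2 h RT; fluorescence intensity.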

Chain of Vitamin D3 receptor (Homo sapiens) (P11473 whole entry, looked up): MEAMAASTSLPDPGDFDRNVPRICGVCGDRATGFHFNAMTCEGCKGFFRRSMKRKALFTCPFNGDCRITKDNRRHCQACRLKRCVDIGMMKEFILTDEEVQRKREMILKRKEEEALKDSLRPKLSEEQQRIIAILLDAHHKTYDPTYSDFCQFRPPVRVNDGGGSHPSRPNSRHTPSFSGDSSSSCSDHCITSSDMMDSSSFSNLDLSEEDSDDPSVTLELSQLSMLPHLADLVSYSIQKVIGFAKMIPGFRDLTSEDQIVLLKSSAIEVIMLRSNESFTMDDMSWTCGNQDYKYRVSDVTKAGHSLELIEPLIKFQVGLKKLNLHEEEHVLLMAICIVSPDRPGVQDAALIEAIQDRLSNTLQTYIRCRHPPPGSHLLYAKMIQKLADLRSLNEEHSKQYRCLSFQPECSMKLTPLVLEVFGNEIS
Chain of Bile acid receptor (Homo sapiens) (Q96RI1 whole entry, looked up): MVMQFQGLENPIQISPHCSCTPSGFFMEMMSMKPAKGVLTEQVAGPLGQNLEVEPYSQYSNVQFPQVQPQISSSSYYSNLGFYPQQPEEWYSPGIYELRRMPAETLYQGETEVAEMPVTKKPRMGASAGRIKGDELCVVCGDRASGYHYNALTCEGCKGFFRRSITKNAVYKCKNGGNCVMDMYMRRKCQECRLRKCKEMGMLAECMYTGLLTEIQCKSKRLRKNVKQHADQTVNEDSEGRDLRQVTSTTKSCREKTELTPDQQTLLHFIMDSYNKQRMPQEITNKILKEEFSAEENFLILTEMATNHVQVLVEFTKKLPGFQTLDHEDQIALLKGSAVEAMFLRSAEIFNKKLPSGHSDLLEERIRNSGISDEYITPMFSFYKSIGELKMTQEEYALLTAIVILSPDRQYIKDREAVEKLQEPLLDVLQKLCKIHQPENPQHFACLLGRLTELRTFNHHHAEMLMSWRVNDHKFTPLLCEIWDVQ
Chain of Peroxisome proliferator-activated receptor delta (Homo sapiens) (Q03181 whole entry, looked up): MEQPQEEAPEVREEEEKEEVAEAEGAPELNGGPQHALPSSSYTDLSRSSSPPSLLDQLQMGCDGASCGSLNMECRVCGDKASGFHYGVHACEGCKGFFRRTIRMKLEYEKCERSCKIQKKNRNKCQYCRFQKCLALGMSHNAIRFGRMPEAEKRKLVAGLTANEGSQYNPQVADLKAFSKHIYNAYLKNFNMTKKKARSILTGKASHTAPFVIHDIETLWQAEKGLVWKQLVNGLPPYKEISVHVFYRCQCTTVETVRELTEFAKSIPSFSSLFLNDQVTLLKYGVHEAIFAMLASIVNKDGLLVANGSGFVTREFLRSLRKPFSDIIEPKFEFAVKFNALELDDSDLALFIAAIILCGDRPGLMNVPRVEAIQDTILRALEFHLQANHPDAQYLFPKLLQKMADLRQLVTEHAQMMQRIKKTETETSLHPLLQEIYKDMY
Chain of Peroxisome proliferator-activated receptor gamma (Homo sapiens) (P37231 whole entry, looked up): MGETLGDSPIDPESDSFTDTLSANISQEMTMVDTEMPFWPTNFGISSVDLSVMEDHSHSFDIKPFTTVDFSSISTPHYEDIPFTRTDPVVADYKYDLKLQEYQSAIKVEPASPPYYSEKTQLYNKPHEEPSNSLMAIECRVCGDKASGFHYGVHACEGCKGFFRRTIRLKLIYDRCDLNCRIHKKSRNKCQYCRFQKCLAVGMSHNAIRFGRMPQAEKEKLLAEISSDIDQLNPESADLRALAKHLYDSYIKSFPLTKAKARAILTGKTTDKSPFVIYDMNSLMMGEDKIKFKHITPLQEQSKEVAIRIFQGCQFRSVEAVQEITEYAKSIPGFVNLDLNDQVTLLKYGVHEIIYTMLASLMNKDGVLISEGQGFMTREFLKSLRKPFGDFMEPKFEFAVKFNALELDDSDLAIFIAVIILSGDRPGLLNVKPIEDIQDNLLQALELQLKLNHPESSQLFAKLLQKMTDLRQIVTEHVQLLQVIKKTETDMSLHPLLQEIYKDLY

Regarding `C#C[C@]1(O)CC[C@H]2[C@@H]3CCc4cc(OC)ccc4[C@H]3CC[C@@]21C`, the Potency entry in assay [1], in assay [2], in [3], in assay [4], in assay [5] and in assay [7] was “inactive” in each case. Further, the Potency entry in assay [8], in assay [9], in [10], in assay [12], in [15] and in assay [16] was “inactive” in each case. Further, the call in [6], in assay [11], in [13] and in assay [14] was inactive.

For the compound `CC(C)OC(=O)C(C)(C)Oc1ccc(C(=O)c2ccc(Cl)cc2)cc1`, the Potency result in [1], in assay [3], in [4], in assay [5], in assay [9] and in [10] was “inactive” in each case. For the same compound, the Potency entry in assay [12] was “inactive”. Besides, the Potency in [17] is 54.9 µM (active); in assay [7], 49 µM (active) and inactive; in [15], 13.8 µM (active) and inactive. Further, the compound was classed as inactive in assay [6], in [11], in [13] and in assay [14].

For `O=C(OCc1ccccc1)c1ccccc1O`, the Potency result in assay [1], in assay [18], in assay [19], in assay [3], in assay [4] and in [5] was “inactive” in each case. The Potency result in [12] and in assay [15] was “inactive” throughout. In addition, the result in assay [6], in assay [13] and in assay [14] was inactive.

Regarding `CCCCC/C=C/C=C/C=O`, the Potency result in assay [1], in assay [3], in assay [4], in assay [7], in assay [8] and in assay [9] was “inactive” throughout. The Potency entry in [10] and in [12] was “inactive” in each case. For the same compound, the Potency in assay [18] is 38.6 µM (active) and 38.9 µM (active); in assay [15] it was “inactive and 49 µM (active)”. Also, the outcome in assay [6], in assay [11] and in [13] was inactive.

`Cc1cc2nc3c(=O)[nH]c(=O)nc-3n(C[C@H](O)[C@H](O)[C@H](O)CO)c2cc1C`: the Potency entry in [18], in assay [3], in assay [4], in assay [5], in [17] and in [7] was “inactive” in each case. In addition, the Potency result in assay [8], in [9], in [10], in assay [12] and in [15] was “inactive” throughout. Moreover, the outcome in [6] and in [11] was inactive.

In the case of `O=P(O)(O)O`, the Potency result in [1], in assay [18], in assay [3], in [4], in [5] and in assay [17] was “inactive” each time. The Potency result in assay [7], in assay [9], in assay [10], in [12] and in assay [15] was “inactive” in each case. The call in assay [11], in assay [13] and in [14] was inactive. Besides, the Potency entry in [16] was “inactive and 5.49 µM (active)”.
